High-throughput results from PubChem BioAssay.
This is a sample that favours compounds with a hit; in the whole collection about 4% have one here.
GDH-TPI counter-1 = inhibits GDH-TPI coupling enzymes, artifact for Mtb FBA screen. AID 588335. inhibition, % at 4.8 µM. 360,000 tested, 1.2% active. GDH-TPI coupled enzyme counterscreen, NADH absorbance; in the data active means inhibition above about 30%;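 further: 0% = DMSO wells and 100% = wells lacking the enzyme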
Rv3671c protease = inhibits the M. tuberculosis serine protease Rv3671c. inhibition, % at 5.96 µM. 320,000 tested, 0.048% active. AID 2606; in the data active means inhibition above about 38%;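 further: extracellular domain of Rv3671c used as enzyme; 0% = enzyme with DMSO and 100% = no enzyme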
Mtb betalactam = beta-lactam sensitization of Mtb H37Rv | M. tuberculosis H37Rv growth with meropenem, percent inhibition | inhibition, % at 25 µM | 330,000 tested, 0.27% active | AID 434955; call rule not given here;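 further: growth measured after seven days incubation then overnight dye step; 0% = bacteria only wells and 100% = bacteria with antibiotic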
FBA Mtb inh = inhibits M. tuberculosis FBA enzyme; P9WQA3; AID 588726; inhibition, % at 1 µM; purified M. tuberculosis FBA, fluorescence read-out; 360,000 tested, 2.3% active;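 further: 0% = vehicle and 100% = reference inhibitor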
Target sequence (P9WQA3 whole entry, looked up): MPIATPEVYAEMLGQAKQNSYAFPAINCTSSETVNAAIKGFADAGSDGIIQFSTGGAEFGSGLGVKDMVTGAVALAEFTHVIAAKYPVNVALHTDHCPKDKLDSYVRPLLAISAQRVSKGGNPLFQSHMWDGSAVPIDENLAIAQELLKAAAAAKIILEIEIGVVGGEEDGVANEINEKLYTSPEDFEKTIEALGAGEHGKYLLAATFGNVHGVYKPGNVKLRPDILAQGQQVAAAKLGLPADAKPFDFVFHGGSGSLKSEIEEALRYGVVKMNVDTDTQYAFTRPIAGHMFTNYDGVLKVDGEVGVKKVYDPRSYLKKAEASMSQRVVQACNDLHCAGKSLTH
Mtb UGM inh = blocks M. tuberculosis UGM enzyme; P9WIQ1; purified UGM, fluorescence polarization probe displacement; inhibition, % at 10 µM; 320,000 tested, 0.06% active; AID 504406; in the data active means inhibition above about 10%, passing the limit was not always enough
RecA intein inh = inhibitors of M. tuberculosis RecA intein splicing | P9WHJ3 | cell-free RecA intein splicing, fluorescence | inhibition, % (no concentration beside the values) | 290,000 tested, 0.75% active; in the data active means inhibition above about 30%;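 further: 0% = vehicle wells and 100% = reference inhibitor control wells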
Mtb FBA inh conf = confirmation of M. tuberculosis fructose-bisphosphate aldolase inhibitors | shares compounds with FBA Mtb inh | purified M. tuberculosis FBA, fluorescence read-out | inhibition, % at 1 µM | 5,600 tested, 78% active;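 further: 0% = vehicle wells and 100% = reference inhibitor wells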
GDH-TPI counter-2 = counter-screen for M. tuberculosis FBA inhibitors: GDH-TPI coupled enzyme inhibition; inhibition, % at 1 µM; shares compounds with FBA Mtb inh; AID 652141; GDH-TPI coupled enzyme counterscreen, fluorescence; 5,600 tested, 81% active; in the data active means inhibition above about 10%
GDH-TPI DR = GDH-TPI dose response counter-screen for Mtb FBA. 170 tested, 79% active. AID 652145. IC50, µM. shares compounds with FBA Mtb inh. GDH-TPI coupled enzyme assay, fluorescence, artifact counterscreen; call rule not given here
Starred values were filed as active, the others as inactive; nt = no result given; + = active, no number. Unless noted, no stated cut-off is given here; in the data, active means inhibition above about 27%; inactive means the rest.

SMILES	GDH-TPI counter-1	Rv3671c protease	Mtb betalactam	FBA Mtb inh	Mtb UGM inh	RecA intein inh	Mtb FBA inh conf	GDH-TPI counter-2	others
O=C(Cn1cc(COc2ccc(Cl)c(Cl)c2)nn1)NS(=O)(=O)c1ccccc1C(F)(F)F	8	nt	nt	-1	nt	nt	nt	nt
O=C(NCCCc1ccccc1)C1CC(=O)N(c2ccc3c(c2)OCCO3)C1 (configuration not stated)	3	5	2	4	-1	1	nt	nt
COCCN1CCn2c(nc3cc(NC(C)=O)ccc32)C1	3	4	6	30*	-1	-3	7	4
CC(C)NC(=O)COC(=O)c1ccc(Cl)c(S(N)(=O)=O)c1	4	-10	-12	1	-1	-1	nt	nt
COc1ccc(Br)c(C(=O)Nc2nc3ccccc3[nH]2)c1	8	0	-5	2	3	-1	nt	nt
COCCCNC(=O)COC(=O)c1ccc(-c2nc3ccccc3s2)s1	24	1	98	79*	3	-6	94*	70*
Cc1cccn2c(=O)c3cc(C(=O)NC4CCCC4)c(=N)n(Cc4ccc(F)cc4)c3nc12	0	0	97	60*	0	-262	6	1
CCNC(=S)N/N=C/c1cn(Cc2ccc(F)cc2)c2ccccc12	22	10	6	-1	0	-1	nt	nt
C[C@H](CO)N1C[C@H](C)[C@@H](CN(C)C(=O)NC2CCCCC2)Oc2ccc(NC(=O)CCC(F)(F)F)cc2C1=O	-1	1	8	76*	1	nt	2	0
Cc1[nH]nc2c1C(c1ccsc1)C1=C(CC(C)(C)CC1=O)N2 (configuration not stated)	23	5	1	55*	4	-5	51*	38*
CCCCc1cc(=O)oc2cc(C)cc(OCC(=O)Nc3ccccn3)c12	14	0	2	34*	1	0	9	2
O=C(CN1C(=O)/C(=C\c2ccccc2Cl)Oc2ccccc21)NCc1cccnc1	6	-13	2	13	-1	-100	nt	nt
COCCOCCn1c(CCCO)nc2ccccc21	14	1	-4	1	2	-6	nt	nt
COc1ccc([N+](=O)[O-])cc1N(CC(O)CN1C(=O)NC(C)(C)C1=O)S(=O)(=O)c1ccc(C)cc1 (configuration not stated)	10	nt	nt	-2	nt	nt	nt	nt
Cc1cc(/C=N/n2cnnc2)c(C)n1-c1ccccc1	7	4	43	11	3	-4	nt	nt
COc1ccc(S(=O)Cc2ccc(C(=O)NCc3cccc(OC)c3)o2)cc1 (configuration not stated)	-4	-3	-4	29*	-2	4	58*	42*
COCCNC(=O)C1(C)CCCN(Cc2ccc(Cl)c(Cl)c2)C1 (configuration not stated)	5	nt	nt	-2	nt	nt	nt	nt
CCCc1cc(=O)oc2cc(C)cc(OC(C)C(=O)NCc3cccnc3)c12 (configuration not stated)	4	-4	2	70*	-1	0	5	-3
COc1cccc(/C=C2\SC(=O)N(CCC(=O)NC3CCS(=O)(=O)C3)C2=O)c1 (configuration not stated)	27	2	-1	-3	-1	1	nt	nt
CC1=CC2=NC(=O)CC(C)(C(=O)N(CC(=O)NC(C)(C)C)Cc3cccs3)N2C=C1 (configuration not stated)	20	0	1	101*	2	-1	149*	125*
CC(=O)N1c2ccc(S(=O)(=O)N3CCCCC3)cc2CC1C(=O)NCc1cccc(Cl)c1 (configuration not stated)	5	-7	1	-1	4	0	nt	nt
COc1cc2cc(CN(Cc3nnnn3Cc3ccco3)C3CCCCC3)c(=O)[nH]c2cc1OC	9	-1	-6	40*	0	-25	63*	53*
Cc1sc(=NC(=O)c2ccco2)n(C)c1-c1ccc(F)cc1	26	0	23	-2	2	-2	nt	nt
COc1ccc(-c2nc(C#N)c(NCc3ccccc3Cl)o2)cc1	1	7	16	10	-1	2	nt	nt
O=C(O)/C=C\C(=O)Nc1ccc(Oc2ccccc2)cc1	0	-3	53	-3	3	nt	nt	nt
SMILES	GDH-TPI counter-1	Rv3671c protease	Mtb betalactam	FBA Mtb inh	Mtb UGM inh	RecA intein inh	Mtb FBA inh conf	GDH-TPI counter-2	others
Nc1ccc2ccccc2c1	4	nt	nt	28*	nt	nt	40*	34*
CC(=O)N(CC(=O)Nc1nn(-c2ccccc2)nc1C(N)=O)Cc1ccccc1	2	0	1	43*	-3	-1	1	-3
COc1cccc(/C=N/c2oc(-c3ccccc3)cc2C#N)c1O	-2	8	-5	54*	-1	4	7	2
Cc1cccc(CN2CCN(C(=O)Cc3ccccc3)CC2)c1	5	4	-9	1	2	0	nt	nt
CCCCN(C)C(=O)Cn1nc(-c2ccc(Cl)cc2)ccc1=O	3	-8	2	77*	0	-2	46*	41*
N#Cc1cccc(NC(=O)c2cc(C3CCCCN3C(=O)CCCc3ccccc3)on2)c1 (configuration not stated)	13	nt	nt	2	nt	nt	nt	nt
O=C(O)Cn1nnc(-c2ccccc2)c1COc1ccccc1	0	nt	nt	-3	nt	nt	nt	nt
CNc1cncc(-c2ccc(F)cc2F)n1	14	nt	nt	112*	nt	nt	104*	68*
Cc1ccc(-c2nn(-c3ccccc3)cc2C(=O)NCCCN2CCOCC2)cc1	4	-9	5	2	0	1	nt	nt
Nc1ccccc1C(=O)NCc1ccco1	1	nt	-4	52*	1	0	83*	59*
CCCn1nc2cc(C(=O)NCc3ccccc3OC)ccc2c1OCC	16	-5	-6	42*	0	0	-2	-4
CCCCOC(=O)Nc1ccc2c(C)cc(=O)oc2c1	17	-6	-9	84*	-2	0	7	2
CC(C)c1ccc(C(=O)Nc2ccc(S(=O)(=O)NC3=NCCCCC3)cc2)cc1	-12	nt	nt	0	nt	nt	nt	nt
O=C(Nc1ccc(N2CCOCC2)cc1)c1csc(COCCO)n1	-7	nt	nt	-2	nt	nt	nt	nt
N#Cc1c2c(c(NCCCN3CCOCC3)n3c1nc1ccccc13)CCC2	14	6	-1	27*	3	-129	52*	60*
COc1ccc(Br)cc1S(=O)(=O)N1CCOCC1	3	-1	-4	5	1	-1	nt	nt
Cc1ccccc1-c1cnc(C(O)c2c(C)ccc3ccccc23)[nH]1 (configuration not stated)	8	nt	nt	2	nt	nt	nt	nt
CCCCCc1cc(=O)oc2c(C(CCN3CCCC(C)C3)c3cc(OC)c(OC)c(OC)c3)c(OC)cc(OC)c12 (configuration not stated)	-5	-4	100	1	-2	29	nt	nt
COc1ccccc1-c1nc2ccccc2nc1-c1ccccc1OC	11	-3	1	28*	-1	5	166*	140*
